Key:
Assay type in all cases: functional
Plasmodium falciparum [1] = test: GSK_TCMDC: Inhibition of Plasmodium falciparum 3D7 in whole red blood cells, using parasite LDH activity as an index of growth. Test compounds present at 2uM
Plasmodium falciparum [2] = test: GSK_TCMDC: Inhibition of Plasmodium falciparum Dd2 in whole red blood cells, using parasite LDH activity as an index of growth. Test compounds present at 2uM
HepG2 = test: GSK_TCMDC: Percent inhibition of human HepG2 cell line. Test compounds present at 10uM.

Compound | Inhibition (Plasmodium falciparum [1]) | Inhibition (Plasmodium falciparum [2]) | Inhibition (HepG2)
Cc1cc2c(NC(=O)NC3CCN(Cc4ccc(Cl)c(Cl)c4)CC3)cccc2cn1.Cl | 100% | 41% | 11%
CC1CN(c2ccc3[nH]cc(Sc4ccc(-c5cccs5)cc4)c3c2)CC(C)N1.Cl (centres undefined) | 89% | – | 29%
CS(=O)(=O)Cc1ccc(Nc2nccc(-c3c(-c4cccc(C(=O)Nc5c(F)cccc5F)c4)nn4ccccc34)n2)cc1 | 96% | 92% | 85%
Cn1cccc1CCNCc1ccc(-c2cccc(-c3nc4cc(F)ccc4[nH]3)c2)cc1.O=C(O)C(F)(F)F | 93% | 43% | 0%
COc1ccccc1CCCN1C(=O)C(c2ccccc2)(c2ccccc2)N=C1N.O=C(O)C(F)(F)F | 99% | 99% | 49%
Cc1cc(N(C)C)nc(Nc2ccc(NC(=O)CCc3ccccc3)cc2)n1 | 100% | 84% | 20%
COc1ccc2nccc([C@@H](O)CN3CCC(NCc4cc5ccccc5nn4)CC3)c2c1.O=C(O)C(=O)O | 94% | 16% | 5%
COc1ccc2nccc([C@@H](O)CN3CCC(NCCOc4cccc(C(F)(F)F)c4)CC3)c2c1.O=C(O)C(=O)O | 100% | 74% | 16%
CC(C)(C)OC(=O)N1CCC(C2CCN(C(=O)OC(C)(C)C)CC2)CC1 | 86% | 28% | 0%
CN1CCN(CCCCCNc2c3ccccc3nc3ccccc23)CC1.Cl | 99% | 0% | 57%

From ChEMBL document CHEMBL1157539, “Thousands of chemical starting points for antimalarial lead identification” (Nature, 2010)
